Screening data (PubChem)
ssDAF12 agonist – S. stercoralis DAF-12 activation, primary screen; AID 652126; activation, % at 6.8 µM; 370,000 tested, 1% active; HEK293 ssDAF-12/GRIP1 lit1-tk-luc reporter, luminescence; % of 3 µM dafachronic acid response;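 active means activation above the mean over all tested compounds plus 3 SD, cut at about 0.9% in these data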
DAX1 inh-1 – DAX1 (NR0B1) inhibition, primary screen. AID 652010. inhibition, % at 6.8 µM. 370,000 tested, 1.1% active. HEK293T StAR-luciferase reporter, SF-1/DAX-1 repression relief;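 active means inhibition above the mean over all tested compounds plus 3 SD, cut at about 3.6% in these data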;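 further: higher inhibition means more luminescence from relief of DAX-1 repression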
hgDAF12 agonist – agonists of H. glycines DAF-12 nuclear receptor | AID 687014 | HEK293 GAL4-hgDAF12 UAS-luciferase reporter, agonist luminescence; normalized to butyrate control | activation, % at 6.8 µM | 370,000 tested, 1.8% active;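 active means activation above a cutoff set at the mean of all screened compounds plus 3 SD, cut at about 10% in these data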
hcDAF-12 act – activators of H. contortus DAF-12 nuclear receptor | HEK293 hcDAF-12 lit1-tk-luc reporter, luminescence; 0% DMSO, 100% Δ7-dafachronic acid | activation, % at 6.8 µM | 370,000 tested, 1.4% active | AID 652067;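 active means activation above the mean of all tested compounds plus 3 SD, cut at about 5.5% in these data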
DAX1 inh-2 – inhibitors of human orphan nuclear receptor DAX1 (NR0B1). AID 504766. HEK293 Gal4-DAX1 luciferase reporter, luminescence. 340,000 tested, 0.99% active. P51843. inhibition, % at 6.75 µM;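 active means inhibition above the mean over all tested compounds plus 3 SD, cut at about 4.2% in these data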;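 further: inhibition shows as a rise in luminescence from relieved DAX1 repression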
Target sequence (P51843 207-470 limits assumed): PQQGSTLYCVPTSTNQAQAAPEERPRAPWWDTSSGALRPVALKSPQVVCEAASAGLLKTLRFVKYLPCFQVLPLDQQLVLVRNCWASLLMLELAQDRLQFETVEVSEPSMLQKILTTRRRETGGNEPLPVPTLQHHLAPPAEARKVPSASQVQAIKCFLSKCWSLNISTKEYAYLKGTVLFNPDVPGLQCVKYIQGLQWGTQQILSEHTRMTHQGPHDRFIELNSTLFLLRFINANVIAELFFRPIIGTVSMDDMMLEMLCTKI
Each line names hits and unclear results; the compound was inactive in the other large screens; ! = not active in a repeat. Shown are actives, neighbours in structure and some others; about 4.1% of the full set was active somewhere.

C[C@H](NC(=O)c1ccc(Cl)cc1)C(=O)NCCc1ccc(S(N)(=O)=O)cc1	none
Cc1ccc2nc(-c3cccc(Br)c3)c(Cc3ccccc3)n2c1	ssDAF12 agonist 1.9, DAX1 inh-1 4.2, hcDAF-12 act 8.1 (no result: DAX1 inh-2)
CC(C)CN(C(=O)c1ccc(-n2cncn2)c([N+](=O)[O-])c1)C1CCS(=O)(=O)C1 (stereo unspecified)	none
C=CCN(C)CC#CCCCCl	none (no result: DAX1 inh-2)
O=C(C1CC(=O)N(C2CCCCC2)C1)N1CCc2ccccc21 (stereo unspecified)	hcDAF-12 act 6.2
Cc1cnc(NC(=O)CC2CCCC2)s1	hgDAF12 agonist 10.5
Cc1ccc(S(=O)(=O)Nc2cc(C(=O)O)ccc2N2CCC(C)CC2)cc1C	none (no result: DAX1 inh-2)
COc1cccc(C(=O)NN=C2CCCC2)c1	DAX1 inh-1 4.5, hgDAF12 agonist 11
Cc1ccc(S(=O)(=O)N2CCN(C(=O)NCc3ccc(F)cc3)CC2)c(C)c1	none
COc1ccc(/C=N/NC(=O)c2cccc(NC(C)=O)c2)c(OC)c1	none
Cc1c(-c2ccc(OCCN3CCOCC3)cc2)c(=O)oc2ccc3ccccc3c12	none
O=C(Nc1ccc(F)cc1)C(c1ccccc1)N1CCN(CC(=O)N2CCCC2)CC1 (stereo unspecified)	none
Nc1nc(N)c(N=O)c(OCC2CCCCC2)n1	hgDAF12 agonist 12
COc1cc(Cl)ccc1OCc1cc(C(=O)N(C)CCc2cnn(C)c2)no1	hgDAF12 agonist 12, hcDAF-12 act 6.1
CCOc1cc(C=NN2CCN(Cc3ccc(C)cc3)CC2)ccc1O	none (no result: DAX1 inh-2)
CCOC(=O)CN1CC23C=CC(O2)C(C(=O)Nc2cc(OC)ccc2OC)C3C1=O (stereo unspecified)	DAX1 inh-2 4.9
Cc1ccc2oc(C(=O)NCC(c3ccco3)N3CCCC3)c(C)c2c1 (stereo unspecified)	none
COC(=O)C[C@@H]1CC[C@@H]2[C@@H](COc3ccc(NC(=O)Nc4ccccc4)cc3C(=O)N2C)O1	none (no result: DAX1 inh-2)
Cc1ccc(Cc2c(-c3cccc(Cl)c3)nc3ccc(Br)cn23)cc1	hgDAF12 agonist 11 (no result: DAX1 inh-2)
Cc1cccc(NC(=S)N/C(=N/S(=O)(=O)c2ccccc2)c2ccccc2)c1	hgDAF12 agonist 12!
COc1ccc(C(=O)/C=C(/C)N(C)C)cc1	none
CCc1ccccc1NC(=O)NC1CCCCC1	none
CC(=O)NC(=S)Nc1sc2c(c1C#N)CCCCC2	hgDAF12 agonist 12
O=C(Nc1cc(Cl)ccc1F)C1CCCN(c2nnc(-n3cccc3)s2)C1 (stereo unspecified)	none (no result: DAX1 inh-2)
O=C(NC1=NCCS1)c1ccccc1Cl	none
CCCCOc1ccc(Cc2c(Cl)nc(SC)nc2N2CCOCC2)cc1	none
CC(=O)Nc1cc(NC(C)=O)c(N=Nc2ccccc2)cc1C	DAX1 inh-2 4.7
CSc1nnc(-c2ccccc2Cl)o1	none
C/C(=N\NC(=O)c1ccc(Cn2cc(Br)cn2)o1)c1ccc(NC(=O)c2ccoc2C)cc1	DAX1 inh-1 4.4
O=C(NCCc1c[nH]c2ccccc12)/C(=C/c1cccnc1)NC(=O)c1ccco1	DAX1 inh-2 4.5
COc1c([N+](=O)[O-])c(=O)n(-c2ccccc2)c2ccccc12	none
C=CCN(CC=C)CC(O)CN(c1cc([N+](=O)[O-])ccc1OC)S(=O)(=O)c1ccccc1 (stereo unspecified)	DAX1 inh-1 3.8
O=C1N(c2ccccc2)CCN1c1ccccc1	hgDAF12 agonist 11
COc1ccccc1N1C[C@@H]2C[C@@H](c3ccco3)N3CCC[C@@]23C1=O	DAX1 inh-2 4.9
c1ccc(CSc2nnc(NC3CCCCC3)s2)cc1	hgDAF12 agonist 12
C[C@H]1[C@@H](O)CC[C@@]23CCCN2C(=O)CCC[C@@H]13	none (no result: DAX1 inh-1, DAX1 inh-2)
O=C(O)/C=C/c1ccc(O)c(O)c1	none
CN(N=Cc1ccc2c(c1)OCO2)C(=O)c1ccccc1N	none (no result: DAX1 inh-2)
Cc1cc(C)c2c(N)c(C(=O)N/N=C/c3ccccc3)sc2n1	DAX1 inh-2 8.7
CC(C)c1cc(C(C)C)c(S(=O)(=O)N2CCCC(C(=O)NCc3cccs3)C2)c(C(C)C)c1 (stereo unspecified)	none (no result: DAX1 inh-2)
Cn1cc(-c2nc3ccccc3[nH]2)c2ccccc21	none
CN(c1ccccc1)S(=O)(=O)c1cccc(NS(=O)(=O)c2ccc(/C=C/C(=O)O)cc2)c1	none
O=C(CCC(=O)NNc1nc2ccccc2c2nc(-c3ccccc3)nn12)NCCCN1CCOCC1	hcDAF-12 act 5.6
O=C(Nc1ccccc1)N(O)c1ccc(Cl)cc1	ssDAF12 agonist 1.6
Cc1sc2nc(CN3CCOCC3)nc(NS(=O)(=O)c3ccccc3)c2c1C	DAX1 inh-2 6.3
CCn1c(SCC(=O)Nc2ccccc2C)nc2nc3c(cc2c1=O)COC(C)(C)C3	DAX1 inh-2 5.5
O=C(O)c1cccc2c1C(=O)c1cc([N+](=O)[O-])cc([N+](=O)[O-])c1-2	ssDAF12 agonist 0.9
COc1ccc(-c2cc3c(c4c2ccn4C)C2CCC3C2)cc1OC (stereo unspecified)	none (no result: DAX1 inh-2)
C/C(=N\Nc1ccc(C#N)cc1[N+](=O)[O-])c1ccc(O)cc1	none
Cc1cccc(C)c1NC(=O)C1c2ccccc2OCC(=O)N1C1CC1 (stereo unspecified)	none (no result: DAX1 inh-2)
COc1ccc(N2C(=O)[C@@H]3[C@H](C2=O)[C@H]2c4ccccc4C=CN2[C@@H]3C(=O)Nc2ccccc2)cc1	hcDAF-12 act 6.1
COc1ccc(S(=O)(=O)Nc2ccc3cn[nH]c3c2)cc1C	ssDAF12 agonist 0.9
NC(=O)c1ccc(N=C2C(=O)Nc3ccc([N+](=O)[O-])cc32)cc1	DAX1 inh-2 5.3
Nc1ccc2nc(-c3ccccc3)[nH]c2c1	ssDAF12 agonist 1.7
CC(=O)c1ccc(NC(=O)CSc2nc(N3CCOCC3)nc(N3CCOCC3)n2)cc1	DAX1 inh-1 4.1
COCC(=O)NCC1CCN(C(=O)C(=O)c2cccs2)CC1	none (no result: DAX1 inh-2)
CC(C)C[C@H]1CN(CCCC[C@H]2CNC(=O)C(=O)N2CCc2ccc(O)cc2)C(=O)C(=O)N1CCc1ccc(O)cc1	none (no result: DAX1 inh-2)
OC(Cc1ccccc1)c1ncc(-c2ccc(Cl)cc2)[nH]1 (stereo unspecified)	none (no result: DAX1 inh-2)
COC(=O)[C@@]12C[C@@H](CC(=O)N3CCCCC3)C(=O)N(CCc3ccc(OC)c(OC)c3)C1=CCC(C)(C)C2	none (no result: DAX1 inh-2)
CC(C)C[C@@H](CO)N1CCN(CC(C)C)CCC1=O	none
O=C(CNS(=O)(=O)c1ccc(F)cc1)Nc1ccccc1	none
Cc1ccnc(NC(c2ccsc2)c2ccc3ccc(C)nc3c2O)c1 (stereo unspecified)	DAX1 inh-2 4.9
O=[N+]([O-])c1ccc(NN=C(c2ccccc2)c2ccccc2)nc1	none
O=C(On1c(-c2ccccc2)nc2ccccc2c1=O)c1ccco1	none
Cc1ccsc1C(=O)OCc1cc(=O)n2ccsc2n1	ssDAF12 agonist 0.9, DAX1 inh-1 4.3, hgDAF12 agonist 13
O=C(CNS(=O)(=O)c1ccccc1)N1CCN(c2ccccn2)CC1	none (no result: DAX1 inh-2)
